Screening data as filed in PubChem.
Only some compounds are listed: those with a hit (about 3.5% of all), similar ones and a draw of the others.
MITF primary: inhibitors of human MITF; 0.91% of 650,000 active; inhibition, % at 2.6 µM; O75030; AlphaScreen MITF homodimerization, bead proximity signal; in the data active = inhibition above about 50%;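 also: 0% = vehicle wells with protein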
GPR151 ag: activates the human receptor GPR151; AID 1508602; PathHunter beta-arrestin GPR151 cells, luminescence; activation, % at 11.2 µM; Q8TDV0; 1% of 650,000 active; in the data active = activation above about 4.9%;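 also: 0% = median of compound wells and 100% = cells with positive control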
Target sequence (Q8TDV0 whole entry, looked up): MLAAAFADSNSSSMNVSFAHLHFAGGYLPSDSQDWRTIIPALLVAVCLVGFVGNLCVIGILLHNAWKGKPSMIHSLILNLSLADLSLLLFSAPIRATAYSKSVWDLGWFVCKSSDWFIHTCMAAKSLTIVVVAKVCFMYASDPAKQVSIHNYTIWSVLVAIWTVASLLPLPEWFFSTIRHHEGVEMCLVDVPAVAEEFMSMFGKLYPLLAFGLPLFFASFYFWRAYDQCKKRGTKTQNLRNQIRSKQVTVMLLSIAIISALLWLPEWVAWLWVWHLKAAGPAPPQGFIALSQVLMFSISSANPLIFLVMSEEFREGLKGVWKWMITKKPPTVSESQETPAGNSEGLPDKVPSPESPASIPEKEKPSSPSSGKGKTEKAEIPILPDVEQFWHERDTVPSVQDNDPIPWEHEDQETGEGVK
TEAD-YAP block: TEAD-YAP interaction inhibition. HEK-TIYL cells, TEAD-Gal4/YAP UAS-luciferase luminescence. inhibition, % at 9.12 µM. 1.4% of 640,000 active. AID 1259422; in the data active = inhibition above about 32%;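 also: 0% = median of test compound wells and 100% = reference inhibitor wells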
FBW7 activator: activators of human E3 ligase FBW7. AlphaScreen FBW7–phospho-cyclin E peptide binding, activator screen. 0.13% of 650,000 active. normalized activity (activation), % at 26.1 µM. Q969H0; in the data active = normalized activity above about 1.9%;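 also: purified mutant Fbw7 with reduced substrate affinity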
GPR151 conf act: human GPR151 activation, confirmation screen. GPR151 PathHunter beta-arrestin cells, luminescence, 90 min; % of EA-reagent control over plate median. shares compounds with GPR151 ag. 6,700 tested, under 10 active. activation, % at 11.2 µM;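 active = mean percent activation across replicates above the confirmation screen cutoff of 4.91%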
GPR119 ag: activates human GPR119 in a GPR151 counter-screen | shares compounds with GPR151 ag | GPR119 PathHunter beta-arrestin cells, luminescence, 90 min; 0 = compound-well median, 100 = enzyme-acceptor control | activation, % at 11.2 µM | 0.3% of 6,700 active;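 active = mean percent activation in the counterscreen above 29.09%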;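 also: counterscreen on off-target GPR119 to flag nonselective hits from the GPR151 activator screen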
Starred values were filed as active, the others as inactive; . = not tested or not shown.

SMILES	MITF primary	GPR151 ag	TEAD-YAP block	FBW7 activator	GPR151 conf act	GPR119 ag
CC(C)NC(=O)CN(c1cccc2ccccc12)S(C)(=O)=O	-16	8.4*	3	0	0	-2
O=C(NCc1ccccc1)C(c1cccs1)N(Cc1cccs1)C(=O)c1cnccn1 (stereo not drawn)	18	-1	6	0	.	.
CCOc1cccc(/C=N/Nc2ccc(S(=O)(=O)N(CC)CC)cc2[N+](=O)[O-])c1O	-1	1	-12	0	.	.
COc1ccc2c(c1OC)C(=O)OC2Nc1cccc(NC(C)=O)c1 (stereo not drawn)	9	0	-2	1	.	.
COCCNC(=O)c1cccc(OC2CCN(C(C)CSC)CC2)c1 (stereo not drawn)	-2	7.0*	4	0	0	10
COc1ccc2[nH]c(=O)c(CN(Cc3ccco3)C(=O)Nc3ccccc3OC)cc2c1	8	-1	-4	0	.	.
CC12CC3CC(C1)CC(NC(=O)c1ccc(Cl)cc1Cl)(C3)C2	6	5.0*	-9	0	0	-5
Nc1nc(NCc2cccc(C(F)(F)F)c2)cc(Nc2nccc3ccccc23)n1	-4	-2	12	1	.	.
COc1cc([N+](=O)[O-])ccc1NC(=O)Nc1ccc(Cl)cc1F	-6	6.2*	-1	0	2	9
CC1CCN(Cc2nnnn2CCCC(=O)N(C)C2CCOC2)CC1 (stereo not drawn)	4	8.7*	3	0	-1	-6
O=C1CCCC2=C1C(c1ccccc1F)n1c(nc3ccccc31)N2 (stereo not drawn)	16	9.6*	0	0	2	-5
CCNC(=O)N1CCCC(N2CCN(Cc3ccc4c(c3)OCO4)CC2)C1 (stereo not drawn)	9	0	-2	0	.	.
O=[N+]([O-])c1ccc(-c2ccc(S(=O)(=O)N3CCOCC3)cc2)cc1	3	5.6*	9	0	-1	-13
CCOc1cc(C2CC(=O)N3C(=C2C#N)SCC3(O)c2ccco2)ccc1O (stereo not drawn)	0	2	-14	0	.	.
CN(C)C(CNCC(=O)Nc1ccc2c(c1)CCC2)c1ccccc1 (stereo not drawn)	46	-2	-2	0	.	.
Cc1sc2nc(C(C)C)nc(SCC(=O)N3CCCC3)c2c1C	30	-1	-15	0	.	.
CCc1ccccc1NC(=S)N(Cc1cccc(Br)c1)CC1CCC(C(=O)O)CC1 (stereo not drawn)	2	7.9*	11	0	0	8
CCOC(=O)C1CN(S(=O)(=O)c2ccc(OC)cc2)c2ccccc2O1 (stereo not drawn)	-9	6.5*	2	0	-1	-10
O=C(Cc1ccc(N2CCC(NCCn3ccnc3)CC2)cc1)NCCc1cccc(F)c1	-8	6.0*	-2	0	-1	-9
COc1cccc(C(=O)N2CCN(S(C)(=O)=O)CC2)c1OC	9	0	-4	0	.	.
COc1ccccc1/C=N/NC(=O)CC(=O)N/N=C/c1ccccc1OC	2	1	-7	0	.	.
O=[N+]([O-])c1cc(CN2CCc3ccccc3C2)c(O)c2ncccc12	21	0	9	-1	.	.
COc1cccc(OC)c1OCC(O)CN1CCN(c2ccccc2)CC1 (stereo not drawn)	6	6.3*	-4	0	0	16
O=C(NCCN1CCCCCC1)c1ccc2nc(N3CCOCC3)sc2c1	-2	-2	-5	1	.	.
Cc1ccc(NC(=O)CC2(CC(=O)O)CCCCC2)c(C)c1	15	5.7*	-3	0	0	8
SMILES	MITF primary	GPR151 ag	TEAD-YAP block	FBW7 activator	GPR151 conf act	GPR119 ag
COc1ccc(C)cc1S(=O)(=O)N(CC(=O)N1CCOCC1)Cc1ccccc1	9	12*	3	0	-1	-5
Cn1c(COc2ccc(Cl)cc2)nnc1SCC(=O)NC(C)(C)C	-2	-1	-2	0	.	.
COc1ccc(C(=O)NCCOc2cc(C)cc(C)c2)cc1OC	12	-1	11	0	.	.
COc1ccc(OC)c(-c2c3cc(O)c(=O)cc-3oc3cc(O)c(O)cc23)c1	107*	5.0*	-1	-1	-1	9
COc1cccc2sc(=NC(=O)c3ccc([N+](=O)[O-])o3)n(C)c12	0	5	-2	0	.	.
O=C1N(C2Cc3ccccc3C2)C[C@@H]2C[C@@H](c3ccccc3F)N3CCC[C@@]123	-1	15*	3	0	0	-5
COc1ccc(C2C(C#N)=C(N)Oc3n[nH]c(C)c32)c2ccccc12 (stereo not drawn)	-11	5.5*	-3	0	0	-7
Cc1cc([N+](=O)[O-])ccc1NC(=O)/C(C#N)=C/c1cccc([N+](=O)[O-])c1	9	0	4	0	.	.
C/C(O)=C\c1nc2ccccc2[nH]c1=O	12	6.9*	7	0	0	13
Cc1noc(C)c1-c1nc(NCCOc2ccccc2)c2ncn(CCN3CCCC3=O)c2n1	11	6.1*	5	0	0	-8
C[C@H]1NC(=O)[C@H]2CN(Cc3ccccc3)CCN2C1=O	16	0	9	0	.	.
CCN(CC)C(=O)C1CCCN(c2nc(C)cc(Nc3ccc(Oc4ccccc4)cc3)n2)C1 (stereo not drawn)	-2	12*	14	0	1	4
Cc1ccc(N2CCN(S(=O)(=O)c3cc(C(=O)Nc4cc(Cl)cc(Cl)c4)ccc3F)CC2C)cc1 (stereo not drawn)	11	5.7*	5	0	0	4
Cc1ccc(N/C=C/C(=O)c2cccs2)cc1C	7	9.6*	-24	1	-2	-20
OC(COc1ccc2ccccc2c1Cl)Cn1ccnc1 (stereo not drawn)	1	5.0*	-5	0	0	6
Cc1sc(NC(=O)c2ccco2)c(CN2CCN(CCO)CC2)c1C	1	25*	14	0	1	1
Cc1ccc(N=c2c([N+](=O)[O-])nn(-c3cccc(Cl)c3)n2O)cc1	12	0	21	-1	.	.
O=C(COc1ccc(Cl)cc1Br)N/N=C/c1cc([N+](=O)[O-])ccc1O	-5	5.1*	-4	0	1	11
COc1ccc(-c2nc(N3CCC(C)CC3)c3ccccc3n2)cc1OC	0	1	-1	0	.	.
CN1C(=O)[C@H]2CN(C(=O)c3ccc(Cl)cc3)CCN2C(=O)[C@@H]1CO	15	0	-1	0	.	.
COc1ccc2cc(CCNC(=O)/C=C\c3ccc4c(c3)OCO4)c(=O)[nH]c2c1	7	12*	8	0	0	2
